HT1080-NT tox: kills 2HG-producing HT-1080-NT fibrosarcoma cells; HT-1080-NT fibrosarcoma viability, CellTiter-Glo ATP luminescence, 48 h; hit rate 1.6% among 360,000; Potency, µM (highest dose often 46.1 µM), inactives show at the top dose activity, negative = less viability, actives largely listed as cytotoxic;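 also: NT is the 2HG producing partner of a matched IDH1 knockdown line; potency is read from the fitted curve at half-maximal effect; 0% = DMSO-treated cells and -100% = media-only wells without cells; nearly all actives have a fitted effect of over 55% in size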
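Compounds were tested in concentration-response format on HT-1080-NT cells for 48 hours at 37 degrees C. Cell viability came from CellTiter-Glo luminescence; curves were classified by r2, response magnitude and activity.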
TDP1 cell noCPT: qHTS for Inhibitors of human tyrosyl-DNA phosphodiesterase 1 (TDP1): qHTS in cells in absence of CPT; DT40 Tdp1-/- hTDP1 cells, no CPT, ATP luminescence, 48 h; Potency, µM (series often up to 46.2 µM), inactives show at the highest dose activity change, negative = growth inhibition, usual class: inhibitors; hit rate 15% among 420,000; AID 686978, 2013; also: potency is read from the fitted curve at half-maximal effect; nearly all actives have a fitted effect of over 55% in size
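Luminescent ATP content (CellTiter-Glo) served as the growth readout. Knockout chicken DT40 cells expressing human TDP1 were exposed to compounds without camptothecin for a minimum 48 hr at 37 °C.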
ELG1 DNA repair: ELG1-dependent DNA repair inhibition. HEK293T ELG1-luciferase reporter, luminescence, 16 h; DNA damage induced by 5-fluorouridine. Potency, µM (highest dose often 46.1 µM), for the others: at the top dose activity change, negative = inhibition, most hits filed as inhibitors. hit rate 2.3% among 330,000. AID 504467; also: potency is read from the fitted curve at half-maximal effect; nearly all actives have a fitted effect of over 55% in size
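Cells (2,000 per well) received 5-fluorouridine plus test compound or DMSO and were incubated 16 hr at 37 °C, 5% CO2. Luciferase activity was read by luminescence 30 min after ONE-Glo addition; signal suppression marked inhibition of damage-induced ELG1 function.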
TDP1 cell CPT: DT40-hTDP1 cell growth loss with CPT | Potency, µM (series often up to 46.2 µM), for the others: top-dose activity change, negative = growth inhibition, hits mostly inhibitors | chicken DT40 Tdp1-/-;hTDP1 cells + 20 nM CPT, ATP luminescence, 48 h | hit rate 12% among 420,000; also: potency is read from the fitted curve at half-maximal effect; nearly all actives have a fitted effect of over 55% in size
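Cell growth measured by CellTiter-Glo luminescence after a minimum 48 h, 37 C compound exposure with 20 nM CPT in Tdp1-knockout DT40 cells stably expressing hTDP1, seeded 400/well; qHTS titration format.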
IL-1B inflam inh: inflammasome signaling inhibition, IL-1 beta readout; hit rate 4.7% among 360,000; THP-1 LPS/ATP IL-1B secretion, AlphaLISA, 16 h; hits give low values; activity change, % at 57.5 µM; in the data active = activity change below about -50%; inconclusive = mostly about -30% to -49%
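Secreted IL-1B measured by AlphaLISA bead assay after 16 h compound exposure of THP-1 cells; compounds (final up to 57.5 uM) added 1 h before LPS (250 ng/mL) and ATP (1.25 mM) stimulation; lower signal means less secretion.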
HT1080 IDH1KD tx: HT-1080 IDH1 knockdown cell toxicity (counter line); HT-1080 IDH1 knockdown viability, ATP luminescence, 48 h; Potency, µM (top dose mostly 46.1 µM), inactives show top-dose activity, negative = toxicity, actives largely listed as cytotoxic; hit rate 2% among 360,000; AID 686971;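 also: potency is read from the fitted curve at half-maximal effect; 0% = DMSO wells and -100% = cell-free medium wells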
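Using the IDH1-knockdown HT-1080 line run in the same batch and compound series as the NT line, viability after 48 h at 37 °C was determined by CellTiter-Glo luminescence and expressed as % activity.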
Starred values were filed as active, the others as inactive; ? = inconclusive; . = not tested or not shown; ! = not active in a repeat; [ ] = another dose, or the depositor's remark. Compounds with a hit are over-represented: about 19% of the library has one in this group of screens. Unless noted, calls follow the shape of the dose curve; as a rule, active = well fitted curve in the direction sought with a large enough effect; inconclusive = small, poorly fitted or top-dose-only effect, or another doubt; inactive = no such curve, though single readings can be large; an effect the other way counts as inactive or inconclusive. Unless noted, % is scaled to controls: 0 for no effect and ±100 for the full control effect.

SMILES	HT1080-NT tox	TDP1 cell noCPT	ELG1 DNA repair	TDP1 cell CPT	IL-1B inflam inh	HT1080 IDH1KD tx
C=C(C)C(=O)Oc1ccc(N2C(=O)[C@@H]3C4C=CC(C4)[C@@H]3C2=O)cc1	5%	?	?	?	-99*	1%
O=C(NC1CCCC1)C1c2ccccc2OCC(=O)N1C1CC1 (configuration not stated)	17%	-8%	.	9%	42	12%
CC(Oc1ccccc1F)C(=O)NNC(=O)c1ccc(F)c(S(=O)(=O)N2CCOCC2)c1 (configuration not stated)	2%	2%	6%	12%	10	4%
Cc1noc(NC(=O)c2c(-c3c(Cl)cccc3Cl)noc2C)c1[N+](=O)[O-]	-11%	?	?	?	4	-7%
COc1ccc(/C=C2\Oc3cc(OCC(=O)N4CCC[C@H]4CO)ccc3C2=O)c(OC)c1	-10%	?	?	23µM*	-22	-1%
COc1ccc(-c2oc3ncnc(NCCCN(C)C)c3c2-c2ccc(OC)cc2)cc1	?	18µM*	-2%	?	-64*	?
CCC(C)(C)n1nnnc1C(c1cc2ccc(OC)cc2[nH]c1=O)N1CCc2ccccc21 (configuration not stated)	?	-25%	?	?	-14	11µM*
CCN1CCN(Cc2c(O)ccc3c(C)c(-c4ccc(OC)cc4)c(=O)oc23)CC1	.	23µM*	.	?	.	.
COc1cc(C(=O)N2CCN(c3cc(Cl)ccc3Cl)CC2)cc(OC)c1OC	1.3µM*	0.41µM*	2%	0.52µM*	66	0.65µM*
O=C(NCc1ccncc1)c1cnn(-c2nccc(-c3cccs3)n2)c1C1CC1	.	-11%	.	-7%[9.04 µM]	.	.
CCCn1c(N)c(C(=O)CSc2nnc(-c3cccs3)n2C2CC2)c(=O)[nH]c1=O	-12%	-9%	-26%	-8%	-12	-3%
COc1cc(-c2cc(C(=O)Nc3c(Cl)cc(Cl)cc3Cl)c3ccccc3n2)cc(OC)c1OC	-3%	18µM*	5.2µM*	21µM*	36	-9%
O=C(CCc1ccccc1)NNC(=S)NC(=O)c1ccc(Cl)cc1	?	23µM*	1%	?	14	?
CN(C)c1ncc2nc(-c3cc(F)cc(F)c3)c(=O)n(CCc3ccccc3)c2n1	.	-5%	.	-27%	.	.
O=C(Nc1ccc(Oc2ccccc2)cc1)C1CC1	-6%	18µM*	1%	21µM*	-20	-19%
CCOC(=O)CSc1nsc(SCC(=O)OCC)c1C#N	4%	-10%	3%	-10%	?	0%
Cc1ccc(S(=O)(=O)c2nc(/C=C/c3ccccc3)oc2N2CCC(C(N)=O)CC2)cc1	13%	?	.	?	-15	14%
Cn1c(=O)c2c(nc(CN3CCN(c4ccccc4)CC3)n2CCc2ccccc2)n(C)c1=O	-1%	23µM*	.	23µM*	-10	-3%
O=C(O)C1CCCN1c1nc(-c2ccc(Cl)c(Cl)c2)cc(C(F)(F)F)n1 (configuration not stated)	-18%	21µM*	4%	15µM*	0	-3%
O=C(Nc1ccc(F)cc1)C(CCc1ccccc1)N1CCN(c2ccncc2)CC1 (configuration not stated)	21µM*	23µM*	.	16µM*	-27	?
CCC(=O)N1CCc2cc(Br)cc(S(=O)(=O)N3CCCC(C(=O)Nc4ccc(OC)c(Cl)c4)C3)c21 (configuration not stated)	.	?	.	-15%	.	.
O=C1[C@H](Cc2ccccc2)NCCCC[C@@H](c2ccco2)N1Cc1ccccc1	-10%	13µM*!	.	?	-12	-14%
COc1cccc(NC(=O)CSc2nccn2C2CCCC2)c1	.	?	.	0%	.	.
CC1=CC(C)(C)n2c(O)c(N=NC(N)=S)c3cc(C)cc1c32	-2%	-8%	12%	5%	-7	2%
CCN(CCCNC(=O)COc1cc(=O)n(CC)c2ccccc12)c1ccccc1	0%	?	0%	23µM*	-13	-3%
SMILES	HT1080-NT tox	TDP1 cell noCPT	ELG1 DNA repair	TDP1 cell CPT	IL-1B inflam inh	HT1080 IDH1KD tx
C/C=C\C=C\C(=O)N1CC2(CC(c3cccc(NC(=O)CC(c4ccccc4)c4ccccc4)c3)=NO2)C[C@H]1C(N)=O (some centres not stated)	-8%	18µM*	-16%	?	-7	-5%
COc1ccc(Nc2ncc3c(n2)CCN(Cc2cccc(F)c2F)C3)c(OC)c1	.	21µM*	.	26µM*	.	.
C=CCN1c2ccccc2Sc2cnccc21	0%	18µM*	.	?	?	2%
CC1=C(C(=O)NCc2ccc(C)cc2)C2(CCCCC2)OC1=O	.	?	.	5%	.	.
O=C(NC(=S)N1CCCCC1)c1cccnc1	14%	3%	11%	-3%	25	14%
COc1cccc(CNC(=O)C2CCCN(C(=O)c3ccc(Cl)cc3)C2)c1 (configuration not stated)	1%[9.24 µM]	?	-3%	-25%	10	1%
O=C(NCC(O)c1nc2ccccc2[nH]1)c1cc2ccccc2[nH]1 (configuration not stated)	4%	-18%	.	-20%	-7	5%
CCCCSCCCNC(=O)c1c[nH]c2ccc(S(=O)(=O)Nc3cccc(OC)c3)cc2c1=O	.	21µM*	.	21µM*	.	.
Cc1cccc(C)c1NC(=S)NC(C)CCc1ccccc1 (configuration not stated)	-7%	16µM*	-5%	?	-1	-2%
Cc1ccc(-n2ncc3c(N4CCC5(CC4)OCCO5)ncnc32)c(C)c1	?	15µM*	?	12µM*	-14	-10%
CCOc1cc(/C=N/NC(N)=O)cc(Br)c1OCc1ccccc1F	3%	?	-17%	-27%	-2	0%
COc1cccc(-c2nc(NCc3ccco3)c3ccccc3n2)c1O	?	-18%	?	-19%	-9	?
